This is one part of a sample in which hits are shown more often than they occur.
FBPA Giardia inh = qHTS Assay for Inhibitors of Fructose-1,6-bisphosphate Aldolase from Giardia Lamblia; purified Giardia FBPA; A8B2U2; hit rate 0.71% among 290,000; Potency, µM (titrated, usually from 59.6 µM), for the others: at the highest dose activity, negative = inhibition, hits mostly inhibitors; further: potency means the concentration at half of the fitted maximal effect; on the % scale 0 is the no-effect control and ±100 the full control effect; nearly all actives have a fitted effect of over 55% in size
Target sequence (A8B2U2 whole entry, looked up): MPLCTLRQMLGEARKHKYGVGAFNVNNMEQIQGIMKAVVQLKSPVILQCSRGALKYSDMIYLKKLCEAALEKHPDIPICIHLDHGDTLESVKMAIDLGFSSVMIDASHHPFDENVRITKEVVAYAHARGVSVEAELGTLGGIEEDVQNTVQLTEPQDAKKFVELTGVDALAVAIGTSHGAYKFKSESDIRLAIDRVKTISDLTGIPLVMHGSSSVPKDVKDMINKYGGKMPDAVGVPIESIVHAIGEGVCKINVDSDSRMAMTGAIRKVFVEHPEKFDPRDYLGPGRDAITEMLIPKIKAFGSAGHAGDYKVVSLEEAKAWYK
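Giardia FBPA (40 nM reagent) was preincubated 10 min at RT with compound (up to 57.5 uM final), then substrate plus GAPDH/TPI/NAD/arsenate coupling system with diaphorase/resazurin was added; resorufin fluorescence (525/598 nm) was read after 20 min.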
TbPYK inhibitor = qHTS of Trypanosoma Brucei Inhibitors | pyruvate kinase (Trypanosoma brucei), Q57TT1 | TbPYK enzyme, Kinase-Glo Plus ATP luminescence, 45 min | Potency, µM (doses to about 76.8 µM), for inactives: top-dose activity, negative = inhibition, actives largely listed as inhibitors | hit rate 0.12% among 410,000 | AID 624173, 2012; further: potency means the concentration at half of the fitted maximal effect; on the % scale 0 is the no-effect control and ±100 the full control effect; nearly all actives have a fitted effect of over 50% in size
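Quantitative HTS: titrated library compounds versus trypanosomal pyruvate kinase in TEA buffer (pH 7.2) containing KCl, MgCl2, BSA and Tween-20. Reactions were initiated with ADP, 130 uM final. Kinase-Glo Plus luminescence was read after 45 min at RT.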
Sm TGR inh = qHTS Assay for the Inhibitors of Schistosoma Mansoni Peroxiredoxins; purified TGR, DTNB reduction, TNB absorbance 405 nm; Potency, µM (series often up to 114 µM), without a hit: at the top dose activity change, negative = inhibition, actives largely listed as inhibitors; hit rate 3% among 360,000; AID 485364, 2010; further: potency means the concentration at half of the fitted maximal effect; on the % scale 0 is the no-effect control and ±100 the full control effect; nearly all actives have a fitted effect of over 60% in size
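First, TGR (20 nM dispensed) and NADPH were mixed with compound. Second, a 15 min room-temperature incubation followed. Third, further NADPH and then DTNB were added to start the reaction. Finally, TNB absorbance was monitored kinetically.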
LmPK inhibitor = qHTS Assay for Inhibitors of Leishmania Mexicana Pyruvate Kinase (LmPK); Q27686; purified LmPK, Kinase-Glo ATP luminescence, 1 h; Potency, µM (doses to about 57.5 µM), for the others: at the highest dose activity change, negative = inhibition, actives largely listed as inhibitors; hit rate 0.37% among 290,000; further: potency means the concentration at half of the fitted maximal effect; on the % scale 0 is the no-effect control and ±100 the full control effect
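Pyruvate kinase activity monitored as ATP production (luciferase luminescence). Conditions: 0.1 nM enzyme, 0.5 mM PEP, 0.1 mM ADP, 1 h, RT; normalized against uninhibited and no-enzyme wells.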
CHX counter = Cycloheximide Counterscreen for Small Molecule Inhibitors of Shiga Toxin; cell reporter, cycloheximide protein synthesis inhibition counterscreen; max response, %; hit rate 12% among 300,000; AID 2314, 2010; in the data active means max response mostly above about 13%, no sharp cut-off; inactive means mostly below about 14%; further: read at 38.3 µM for the half of the compounds with a filed dose; 0% is about no effect
Shiga inhibitor = A qHTS for Small Molecule Inhibitors of Shiga Toxin. inhibition, % at 38.7 µM. Vero cells, Shiga toxin protein synthesis inhibition reporter. hit rate 9.2% among 290,000. AID 2315, 2010; in the data active means inhibition mostly above about 28%, no sharp cut-off; inactive means mostly below about 43%; further: 0% is about no effect
Numbers without * were called inactive; u = inconclusive; x = no result given; [ ] = dose if it differs, or a comment. Unless noted, the call rests on the fitted dose curve; in most records, active means well fitted curve in the direction sought with a large enough effect; inconclusive means small, poorly fitted or top-dose-only effect, or another doubt; inactive means no such curve, though single readings can be large; an effect the other way counts as inactive or inconclusive.

SMILES	FBPA Giardia inh	TbPYK inhibitor	Sm TGR inh	LmPK inhibitor	CHX counter	Shiga inhibitor
CCc1cccc(NC(=O)CN2C(=O)COc3ccc(S(=O)(=O)Nc4ccccc4)cc32)c1	x	4.3%	8.6%	x	x	x
CC(=O)Nc1ccc(S(=O)(=O)Nc2ccc(=O)n(Cc3ccc(Cl)c(Cl)c3)c2)cc1	24.5%	-2.8%	8.4%	2.4%	-4.1	8.8
CCC(=O)Nc1nnc(/C=C/c2ccc(OC)cc2)s1	0.8%	-3.9%	18.5%	1.7%	32.0*	55.1*
CCCNC(=O)Nc1ccc2c(c1)nc(C)n2C	-2.0%	-3.4%	16.5%	-2.3%	17.1	32.7
CCC(=O)N1CCN(c2ccc(NC(=O)c3ccc([N+](=O)[O-])o3)cc2)CC1	-18.8%	-2.6%	28.2µM*	-2.5%	21.4*	32.7*
CCOC(=O)N1N=C(c2ccc(C)cc2)CC1(O)C(F)(F)F (stereo not given)	2.5%	-1.2%	6.3%	-5.5%	14.6*	36.5*
COc1ccc(-c2csc(NC(=O)c3ccoc3C)n2)cc1	-9.4%	-12.3%	3.1%	0.4%	40.8*	152.8*
CCOC(=O)OCC1C=C[C@H](c2cc(-c3ccccc3)ccc2O)C(c2ccc(C(C)=O)cc2)O1 (stereo not given in full)	0.0%[12.9 µM]	x	x	x	x	x
Nn1cnnc1N/N=C/c1ccccc1C(F)(F)F	u	-0.6%	1.7%	-1.5%	4.5	4.0
Cc1ccccc1C(=O)Nc1ccc(N2CCN(C)CC2)nc1	-6.7%	2.9%	-3.8%	-12.1%	21.6*	51.5
Cc1sc2nc(-c3ccccn3)[nH]c(=O)c2c1-c1ccccc1	u	-14.0%	9.5%	-1.1%	70.9*	113.8*
Clc1ccc(OCCCN2CCCCC2)c(Br)c1	u	-4.8%	1.2%	2.9%	70.9*	12.2*
CCn1c(O)c(C2=c3ccccc3=NC2=O)c2cc(Br)ccc21	2.9%	-4.3%	6.2%	-17.1%	5.2	-2.9
COc1cccc(Cn2c(=O)c(-c3ccccc3)nc3cnc(N4CCNCC4)nc32)c1	2.9%	x	x	x	x	x
COc1ccc2c(C)c(Cl)c(=O)oc2c1	-4.7%	2.7%	0.0%	4.4%	-1.9	1.6
Cc1ccccc1C(=O)NNC(=O)c1ccoc1C	6.2%	-0.4%	9.8%	-15.5%	2.0	20.0
O=C(CCNS(=O)(=O)c1cccs1)N1CCc2ccccc2C1	-5.8%	-7.5%	0.0%	-0.3%	28.7*	86.3*
NS(=O)(=O)c1cccc(NC(=O)c2cc(=O)c3ccccc3o2)c1	-6.3%	-7.8%	-8.9%	2.8%	-0.5	10.5
COc1ccc(C(=O)/C=C/Nc2ccc(S(=O)(=O)Nc3nc(C)cc(C)n3)cc2)c(OC)c1	4.7%	1.1%	-1.4%	9.7%	1.3	44.2
Cc1ccc(-n2c(-c3cn(C)nc3C)n[nH]c2=S)cc1	-16.0%	x	-4.6%	u	-6.0	-3.2
Cc1ccc(NC(=O)c2cc(S(=O)(=O)N3CCC4(CC3)OCCO4)ccc2F)cc1Cl	x	-1.5%	7.1%	x	x	x
Brc1ccc(-c2csc(NNC3=NCCCCC3)n2)cc1	u	-7.4%	-3.9%	4.8%	24.9*	42.4
Cc1cc(C)c(C)c(OCC(=O)O/N=C(\N)c2ccncc2)c1	4.5%	3.1%	-8.8%	-2.3%	-2.0	-4.0
Cc1ccc(-c2cc(C(=O)NCc3ccccn3)c3ccccc3n2)cc1C	-4.9%	u	-4.2%	-2.4%	30.8*	65.8*
CCOC(=O)c1cc2c(=O)n3cccc(C)c3nc2n(Cc2ccco2)c1=NC(=O)c1cccnc1	u	-7.5%	5.62µM*	3.7%	6.4	32.8*
SMILES	FBPA Giardia inh	TbPYK inhibitor	Sm TGR inh	LmPK inhibitor	CHX counter	Shiga inhibitor
CCc1c(C)nc2ncnn2c1Nc1ccc(C(C)=O)cc1	3.8%	0.7%	-7.3%	2.9%	45.9*	108.8*
COc1cc(-c2nnc(SCCOc3cc(C)cc(C)c3)o2)cc(OC)c1OC	x	-3.7%	35.5µM*	x	x	x
COc1ccccc1N(O)C1CC(=O)N(c2ccc(F)cc2)C1=O (stereo not given)	-14.2%	-17.9%	3.55µM*	1.4%	32.0*	61.4*
Cc1c(Cc2ccc3c(c2)OCO3)sc(NC(=O)C2CC2)c1C(N)=O	-7.7%	-27.1%	-1.5%	0.4%	-0.9	-10.6
O=C1CC(N2CCN(c3ccccc3Cl)CC2)C(=O)N1c1ccc(F)cc1 (stereo not given)	-5.6%	-2.5%	u	7.3%	-3.2	1.2
COc1ccc(/C=N/NC(=S)Nc2ccccc2[N+](=O)[O-])cc1O	-7.2%	-6.8%	-2.5%	-1.5%	60.1*	62.2*
Cn1c(=O)n(CCOc2ccc([N+](=O)[O-])cc2)c2ccccc21	-6.5%	-5.4%	-13.4%	1.6%	26.2*	67.5*
O=C(Nc1ccc(Cl)c(C(F)(F)F)c1)C(Cc1ccccc1)NS(=O)(=O)c1cccc2nsnc12 (stereo not given)	x	-8.6%	-3.4%	x	x	x
O=C(COC(=O)CNC(=O)c1ccc(Br)o1)Nc1ccc2c(c1)OCCO2	4.3%	-8.5%	-25.2%	-8.0%	-1.9	-1.1
C/C(CC(=O)NC12CC3CC(CC(C3)C1)C2)=N\NC(=O)Cc1cccs1	-1.4%	-4.3%	-0.7%	2.3%	11.6	13.3
O=C(Cn1c(=O)oc2cc(S(=O)(=O)N3CCCCC3)ccc21)NCc1ccc(Cl)cc1	x	0.7%	-0.8%	x	x	x
Cc1ccc(CNC(=O)/C=C/c2ccc(S(=O)(=O)NCc3ccco3)cc2)cc1	-0.5%	-1.1%	-12.1%	2.4%	21.1*	40.1*
CC(=O)Nc1nc2ccccc2n1CCN1CCOCC1	-7.3%	-6.8%	2.1%	6.1%	-2.6	9.4
Cc1cc(C)nc(-n2nc(C)c3c2N(Cc2ccccc2C)C(=O)CC3c2ccc(Cl)cc2)n1 (stereo not given)	x	4.2%	3.4%	x	x	x
N#C/C(=N\Nc1ccccc1F)C(=N)N1CCCCC1	-28.3%	1.1%	0.6%	1.2%	51.0*	114.2*
CCN(Cc1ccccc1)C(=O)CN(c1ccc(OC)cc1)S(=O)(=O)c1c(C)nn(C)c1C	x	-4.9%	-0.6%	x	x	x
CCC(C(=O)NC1CCC(C)CC1)n1nc(C)c2sc3ccccc3c2c1=O (stereo not given)	x	1.9%	-1.0%	x	x	x
O=c1c2c3c(sc2n(Cc2ccc(F)cc2Cl)c(=O)n1-c1ccc(Cl)cc1)CCC3	x	-0.1%	-3.4%	x	x	x
